# “And” between values parts separate entries of the source, which are not always exact repeats. Equal entries are not always repeated. Hit rate of the full screen: of about 5,500 compounds, about 2,000 (36%) were called active. Another 18% or so got no clear call; they are omitted. Cut-off read from the data, not from the text of the source: active = normalized growth mostly below about 0.91 (no sharp cut-off); inconclusive = no clear call, values can overlap the other calls; inactive = mostly above about 0.92. This is one part of the list.
# Experiment: chemical genetic growth profiling, strain panel (AID 1159580);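 note: tested at 20 µM; growth read once vehicle control cultures reached saturation at 30 °C; 1 = growth at the plate median or of vehicle wells; lower values mean less growth of the strain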
# Conditions: S. cerevisiae deletion strains, growth OD
compound,measurement,setting,value
CC(=O)c1c(O)c(C)c(O)c2c1OC1=CC(=O)C(C(C)=O)C(=O)C12C (configuration not stated),normalized growth,"locus YAL021C, strain ccr4, stronger effect = lower value",0.816 (active)
same,normalized growth,"locus YAL026C, strain drs2, stronger effect = lower value",0.812 (active)
same,normalized growth,"locus YAL030W, strain snc1, stronger effect = lower value",0.938 (inactive)
same,normalized growth,"locus YBL061C, strain skt5, stronger effect = lower value",0.966 (inactive)
same,normalized growth,"locus YBR009C, strain hhf1, stronger effect = lower value",0.739 (active)
same,normalized growth,"locus YBR021W, strain FUR4, stronger effect = lower value",1.01 (inactive)
same,normalized growth,"locus YBR023C, strain chs3, stronger effect = lower value",0.978 (inactive)
same,normalized growth,"locus YBR171W, strain sec66, stronger effect = lower value",0.933 (inactive)
same,normalized growth,"locus YBR229C, strain ROT2, stronger effect = lower value",1.01 (inactive)
same,normalized growth,"locus YBR231C, strain swc5, stronger effect = lower value",0.963 (inactive)
same,normalized growth,"locus YBR279W, strain paf1, stronger effect = lower value",1.01 (inactive)
same,normalized growth,"locus YCL011C, strain gbp2, stronger effect = lower value",0.672 (active)
same,normalized growth,"locus YCL016C, strain dcc1, stronger effect = lower value",0.987 (inactive)
same,normalized growth,"locus YCL029C, strain bik1, stronger effect = lower value",0.976 (inactive)
same,normalized growth,"locus YCL061C, strain MRC1, stronger effect = lower value",0.858 (active)
same,normalized growth,"locus YCL069W, strain vba3, stronger effect = lower value",0.957 (inactive)
same,normalized growth,"locus YCR088W, strain abp1, stronger effect = lower value",0.872 (active)
same,normalized growth,"locus YDL005C, strain med2, stronger effect = lower value",0.985 (inactive)
same,normalized growth,"locus YDL035C, strain GPR1, stronger effect = lower value",1.01 (inactive)
same,normalized growth,"locus YDL040C, strain nat1, stronger effect = lower value",0.991 (inactive)
same,normalized growth,"locus YDL074C, strain BRE1, stronger effect = lower value",0.987 (inactive)
same,normalized growth,"locus YDL101C, strain DUN1, stronger effect = lower value",1.01 (inactive)
same,normalized growth,"locus YDL185W, strain tfp1, stronger effect = lower value",0.506 (active)
same,normalized growth,"locus YDL192W, strain arf1, stronger effect = lower value",0.852 (active)
same,normalized growth,"locus YDR001C, strain nth1, stronger effect = lower value",0.96 (inactive)
same,normalized growth,"locus YDR069C, strain doa4, stronger effect = lower value",0.98 (inactive)
same,normalized growth,"locus YDR101C, strain arx1, stronger effect = lower value",0.89 (active)
same,normalized growth,"locus YDR137W, strain rgp1, stronger effect = lower value",0.972 (inactive)
same,normalized growth,"locus YDR150W, strain NUM1, stronger effect = lower value",1.01 (inactive)
same,normalized growth,"locus YDR159W, strain sac3, stronger effect = lower value",0.762 (active)
same,normalized growth,"locus YDR162C, strain NBP2, stronger effect = lower value",1.03 (inactive)
same,normalized growth,"locus YDR195W, strain ref2",0.799 (active)
same,normalized growth,"locus YDR297W, strain sur2, stronger effect = lower value",0.962 (inactive)
same,normalized growth,"locus YDR318W, strain mcm21, stronger effect = lower value",0.981 (inactive)
same,normalized growth,"locus YDR334W, strain swr1, stronger effect = lower value",0.953 (inactive)
same,normalized growth,"locus YDR335W, strain msn5, stronger effect = lower value",0.752 (active)
same,normalized growth,"locus YDR388W, stronger effect = lower value",0.976 (inactive)
same,normalized growth,"locus YDR392W, strain spt3, stronger effect = lower value",0.526 (active)
same,normalized growth,"locus YDR502C, strain sam2, stronger effect = lower value",0.853 (active)
same,normalized growth,"locus YEL003W, strain gim4, stronger effect = lower value",0.787 (active)
same,normalized growth,"locus YEL037C, strain rad23, stronger effect = lower value",0.948 (inactive)
same,normalized growth,"locus YEL061C, strain CIN8 (second series), stronger effect = lower value",0.895 (active)
same,normalized growth,"locus YEL061C, strain CIN8, stronger effect = lower value",1.01 (inactive)
same,normalized growth,"locus YER015W, strain faa2, stronger effect = lower value",0.912 (active)
same,normalized growth,"locus YER016W, strain bim1, stronger effect = lower value",1 (inactive)
same,normalized growth,"locus YER110C, stronger effect = lower value",0.988 (inactive)
same,normalized growth,"locus YER111C, strain swi4, stronger effect = lower value",0.919 (inactive)
same,normalized growth,"locus YER155C, strain BEM2 (second series), stronger effect = lower value",0.868 (inactive)
same,normalized growth,"locus YER155C, strain BEM2, stronger effect = lower value",1.01 (inactive)
same,normalized growth,"locus YER167W, strain BCK2, stronger effect = lower value",1.01 (inactive)
same,normalized growth,"locus YFR010W, strain ubp6, stronger effect = lower value",0.901 (inactive)
same,normalized growth,"locus YGL078C, strain dbp3, stronger effect = lower value",0.567 (active)
same,normalized growth,"locus YGL086W, strain mad1, stronger effect = lower value",0.909 (active)
same,normalized growth,"locus YGL167C, strain pmr1, stronger effect = lower value",1.01 (inactive)
same,normalized growth,"locus YGL173C, strain kem1, stronger effect = lower value",0.992 (inactive)
same,normalized growth,"locus YGL227W, strain vid30, stronger effect = lower value",0.946 (inactive)
same,normalized growth,"locus YGL240W, strain doc1, stronger effect = lower value",0.894 (inactive)
same,normalized growth,"locus YGL248W, strain PDE1, stronger effect = lower value",1.02 (inactive)
same,normalized growth,"locus YGL253W, strain hxk2, stronger effect = lower value",0.892 (active)
same,normalized growth,"locus YGR078C, strain PAC10, stronger effect = lower value",1.02 (inactive)
same,normalized growth,"locus YGR135W, strain pre9, stronger effect = lower value",0.946 (inactive)
same,normalized growth,"locus YGR252W, strain gcn5, stronger effect = lower value",0.945 (inactive)
same,normalized growth,"locus YHR013C, strain ard1, stronger effect = lower value",1 (inactive)
same,normalized growth,"locus YHR027C, strain rpn1, stronger effect = lower value",0.983 (inactive)
same,normalized growth,"locus YHR030C, strain SLT2, stronger effect = lower value",1.01 (inactive) and 0.142 (active)
same,normalized growth,"locus YHR079C, strain IRE1 (second series), stronger effect = lower value",0.986 (inactive)
same,normalized growth,"locus YHR079C, strain IRE1, stronger effect = lower value",0.133 (active)
same,normalized growth,"locus YHR094C, strain hxt1, stronger effect = lower value",0.984 (inactive)
same,normalized growth,"locus YHR129C, strain ARP1, stronger effect = lower value",1.02 (inactive)
same,normalized growth,"locus YHR142W, strain chs7, stronger effect = lower value",0.82 (active)
same,normalized growth,"locus YHR200W, strain rpn10, stronger effect = lower value",0.932 (inactive)
same,normalized growth,"locus YIL066C, strain RNR3, stronger effect = lower value",1.02 (inactive)
same,normalized growth,"locus YIL073C, strain SPO22, stronger effect = lower value",1.03 (inactive)
same,normalized growth,"locus YIL125W, strain kgd1, stronger effect = lower value",0.365 (active)
same,normalized growth,"locus YIR030C, strain dcg1, stronger effect = lower value",0.975 (inactive)
same,normalized growth,"locus YJL092W, strain hpr5, stronger effect = lower value",0.908 (active)
same,normalized growth,"locus YJL095W, strain BCK1 (second series), stronger effect = lower value",0.964 (inactive)
same,normalized growth,"locus YJL095W, strain BCK1, stronger effect = lower value",1.03 (inactive) and 0.13 (active)
same,normalized growth,"locus YJL115W, strain asf1, stronger effect = lower value",0.947 (inactive)
same,normalized growth,"locus YJL129C, strain trk1, stronger effect = lower value",0.684 (active)
same,normalized growth,"locus YJL134W, strain LCB3, stronger effect = lower value",1.01 (inactive)
same,normalized growth,"locus YJL154C, strain vps35, stronger effect = lower value",0.979 (inactive)
same,normalized growth,"locus YJL164C, strain tpk1, stronger effect = lower value",0.84 (active)
same,normalized growth,"locus YJL166W, strain qcr8, stronger effect = lower value",0.913 (inactive)
same,normalized growth,"locus YJL168C, strain set2, stronger effect = lower value",0.972 (inactive)
same,normalized growth,"locus YJL187C, strain SWE1 (second series), stronger effect = lower value",1.01 (inactive)
same,normalized growth,"locus YJL187C, strain SWE1, stronger effect = lower value",0.972 (inactive)

# Source: PubChem BioAssay AID1159580 (chemical genetic matrix, 2015)
